High-throughput results (PubChem)
PRMT1 inh = PRMT1 (human) inhibition, primary screen. Q99873. recombinant PRMT1, activity-based probe fluorescence polarization. inhibition, % at 2.79 µM. 370,000 compounds, 1.3% hits. AID 652257;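 active means inhibition above about 21% made by adding two undisclosed values, limit read from the data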
TLR9-MyD88 block = TLR9-MyD88 interaction inhibition | CHO BLA complementation TLR9-MyD88, CCF4 FRET ratio | inhibition, % at 4.98 µM | 340,000 compounds, 0.21% hits;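 active means inhibition above the mean over all tested compounds plus 3 SD, cut at about 21% in these data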
TLR4 MyD88 comp = TLR4-MyD88 interaction inhibition in cells; AID 861; 200,000 compounds, 0.18% hits; inhibition, % at 8.4 µM; HeLa CL3-4 TLR4/MyD88 BLA complementation, FRET ratio; O00206+Q99836; in the data active means inhibition above about 25%
Target sequence (O00206 whole entry, looked up): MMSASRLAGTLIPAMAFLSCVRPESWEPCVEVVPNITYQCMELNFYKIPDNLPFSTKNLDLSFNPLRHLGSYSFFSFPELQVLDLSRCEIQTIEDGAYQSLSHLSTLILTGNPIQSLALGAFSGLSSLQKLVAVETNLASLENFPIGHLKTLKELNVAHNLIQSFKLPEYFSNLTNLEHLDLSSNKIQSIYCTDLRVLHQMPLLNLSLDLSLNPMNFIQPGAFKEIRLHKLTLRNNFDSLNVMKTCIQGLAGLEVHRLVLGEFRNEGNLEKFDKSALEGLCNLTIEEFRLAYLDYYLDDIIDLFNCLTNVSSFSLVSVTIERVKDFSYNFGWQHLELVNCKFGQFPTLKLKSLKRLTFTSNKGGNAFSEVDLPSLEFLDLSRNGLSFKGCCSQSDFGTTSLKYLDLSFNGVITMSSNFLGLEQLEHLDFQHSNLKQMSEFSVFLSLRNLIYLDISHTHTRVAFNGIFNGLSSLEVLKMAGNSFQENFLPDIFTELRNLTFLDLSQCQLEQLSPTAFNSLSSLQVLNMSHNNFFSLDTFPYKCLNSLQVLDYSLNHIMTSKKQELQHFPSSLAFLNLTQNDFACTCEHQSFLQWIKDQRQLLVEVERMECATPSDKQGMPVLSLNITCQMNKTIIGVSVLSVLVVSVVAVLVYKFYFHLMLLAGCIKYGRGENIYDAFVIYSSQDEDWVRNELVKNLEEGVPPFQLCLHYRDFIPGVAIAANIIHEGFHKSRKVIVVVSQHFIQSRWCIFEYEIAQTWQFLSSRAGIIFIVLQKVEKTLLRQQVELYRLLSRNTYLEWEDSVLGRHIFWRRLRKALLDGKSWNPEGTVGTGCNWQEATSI
Target sequence (Q99836 whole entry, looked up): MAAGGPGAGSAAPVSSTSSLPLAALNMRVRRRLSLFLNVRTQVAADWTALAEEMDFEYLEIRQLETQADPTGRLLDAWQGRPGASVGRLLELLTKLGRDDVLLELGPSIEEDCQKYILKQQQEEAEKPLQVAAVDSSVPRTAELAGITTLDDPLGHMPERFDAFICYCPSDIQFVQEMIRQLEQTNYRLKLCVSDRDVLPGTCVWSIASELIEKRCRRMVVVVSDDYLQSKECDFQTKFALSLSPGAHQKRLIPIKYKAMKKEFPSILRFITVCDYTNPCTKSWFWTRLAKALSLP
rCAG binder = molecules binding r(CAG) RNA repeats; r(CAG) RNA repeat, TO-PRO-1 dye displacement fluorescence; inhibition, % at 3 µM; 370,000 compounds, 1.3% hits; AID 651821;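 active means inhibition above the plate cutoff, the mean of all test compounds on that plate plus 3 SD, cut at about 35% in these data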;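 further: higher means more dye released from RNA so lower well fluorescence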
ABHD5 PLIN5 PPI = inhibitors of human ABHD5-perilipin-5 interaction. Q00G26+Q8WTS1. Split G. princeps luciferase complementation, luminescence, 4 h. inhibition, % at 4 µM. 360,000 compounds, 0.78% hits;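 active means inhibition above the mean inhibition across every tested compound plus 3 SD, cut at about 22% in these data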
NOD2 RIPK2 PPI = inhibitors of human NOD2-RIPK2 interaction; O43353; CHO BLA complementation NOD2-RIPK2, CCF4 ratio; inhibition, % at 4.98 µM; 360,000 compounds, 0.38% hits; in the data active means inhibition above about 21%
TLR9-MyD88 cf = confirmation of human TLR9-MyD88 binding inhibitors. shares compounds with TLR9-MyD88 block. CHO TLR9/MyD88 BLA complementation, CCF4 FRET ratio. inhibition, % at 4.98 µM. 680 compounds, 51% hits. AID 540250;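 active means mean inhibition across three repeats above about 21% taken from the earlier screen, limit read from the data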;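 further: blue over green emission ratio reports constitutive TLR9 MyD88 association via BLA complementation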
BLA counter-1 = beta-lactamase reporter inhibition, counter-screen artifact; shares compounds with TLR9-MyD88 block; CHO-BLA cells, CCF4 FRET ratio, BLA reporter; inhibition, % at 4.98 µM; 680 compounds, 7% hits; AID 540251;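 active means mean inhibition above a 50% cutoff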;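 further: counterscreen of TLR9-MyD88 hits on CMV-driven BLA in CHO-K1 cells; higher means less blue over green ratio so more BLA blockade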
TLR9 CHO cytotox = counter-screen for TLR9-MyD88 inhibitors: cytotoxicity in CHO cells | shares compounds with TLR9-MyD88 block | inhibition, % at 4.98 µM | 680 compounds, 39% hits | luminescence | AID 588336; in the data active means inhibition above about 11%
ABHD5 PLIN5 conf = ABHD5-PLIN5 interaction inhibition, confirmed; shares compounds with ABHD5 PLIN5 PPI; biochemical ABHD5-PLIN5 interaction, luminescence; inhibition, % at 4 µM; 2,200 compounds, 67% hits; AID 651612; in the data active means inhibition above about 23%
HNF4 split-luc = active in HNF4 split-luciferase counter-screen for ABHD5-PLIN5 inhibitors | AID 651674 | HNF4 dimerization, luminescence, biochemical | shares compounds with ABHD5 PLIN5 PPI | inhibition, % at 4 µM | 2,200 compounds, 77% hits;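 active means mean inhibition across replicate wells exceeding the computed hit threshold, cut at about 13% in these data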;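 further: light from luciferase halves that rejoin when HNF4 fusion proteins dimerize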
NOD2-RIPK2 conf = NOD2-RIPK2 interaction inhibition confirmed | shares compounds with NOD2 RIPK2 PPI | CHO cells, NOD2-RIPK2 BLA complementation, CCF4 FRET | inhibition, % at 4.98 µM | 1,200 compounds, 70% hits;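 active means mean inhibition across replicates above a set limit taken from the earlier primary screen, cut at about 21% in these data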
BLA counter-2 = counter-screen for NOD2-RIPK2 interaction inhibitors: BLA reporter. inhibition, % at 4.98 µM. 1,200 compounds, 57% hits. CHO BLA reporter, CCF4 FRET ratio, counterscreen. AID 624371. shares compounds with NOD2 RIPK2 PPI;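 active means mean inhibition above the low-control mean inhibition plus three low-control SD, cut at about 11% in these data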
Hits are given with their value. Shown are actives, neighbours in structure and some others; about 3.3% of the full set was active somewhere.

How did CCOC(=O)c1cc(-c2ccc(F)cc2)n(CC(=O)Nc2nccs2)c1C do in these assays?
PRMT1 inh: inactive; TLR9-MyD88 block: inactive; TLR4 MyD88 comp: inactive; rCAG binder: inactive; ABHD5 PLIN5 PPI: inactive; NOD2 RIPK2 PPI: inactive

How did CCOC(=O)C(N)CSC1CC(=O)N(c2ccc(C(=O)OC)cc2)C1=O (configuration not stated) do in these assays?
PRMT1 inh: inactive; TLR9-MyD88 block: inactive; TLR4 MyD88 comp: inactive; rCAG binder: inactive; ABHD5 PLIN5 PPI: inactive; NOD2 RIPK2 PPI: inactive

How did C#CCOCCOCCOCCNc1nc(N2CCOCC2)nc(N2CCN(C(=O)CCCCCCCCCCNC(=O)Cn3cc(CCCCCN)nn3)CC2)n1 do in these assays?
PRMT1 inh: inactive; TLR9-MyD88 block: inactive; rCAG binder: inactive; ABHD5 PLIN5 PPI: inactive; NOD2 RIPK2 PPI: inactive

Results for COc1ccc(CC2=CC(=O)c3ccccc3C2=O)cc1 ?
PRMT1 inh: 78.7; TLR9-MyD88 block: 23.5; rCAG binder: inactive; ABHD5 PLIN5 PPI: 84.9; NOD2 RIPK2 PPI: 63.2; TLR9-MyD88 cf: inactive; BLA counter-1: inactive; TLR9 CHO cytotox: 83.7; ABHD5 PLIN5 conf: 100.3; HNF4 split-luc: 107.7; NOD2-RIPK2 conf: 48.1; BLA counter-2: inactive

How did CCCCCCSc1ccc(-c2nc3cnccn3c2NCCCC)cc1 do in these assays?
PRMT1 inh: inactive; TLR9-MyD88 block: 22.9; rCAG binder: inactive; ABHD5 PLIN5 PPI: inactive; NOD2 RIPK2 PPI: 24.4; TLR9-MyD88 cf: 47.7; BLA counter-1: 50.1; TLR9 CHO cytotox: inactive; NOD2-RIPK2 conf: 68.0; BLA counter-2: 77.5

How did O=C1c2sc3nc4ccccc4n3c2C(=O)N1c1ccccc1Cl do in these assays?
PRMT1 inh: inactive; TLR9-MyD88 block: inactive; TLR4 MyD88 comp: inactive; rCAG binder: inactive; ABHD5 PLIN5 PPI: inactive; NOD2 RIPK2 PPI: inactive

Results for Cc1ccc(-c2ccc(/C=N/O)o2)cc1[N+](=O)[O-] ?
PRMT1 inh: inactive; TLR9-MyD88 block: inactive; TLR4 MyD88 comp: inactive; rCAG binder: inactive; ABHD5 PLIN5 PPI: inactive; NOD2 RIPK2 PPI: inactive

What do the screens show for `COc1ccc(/C=C/c2nc3cc(-c4ccccc4)ccc3o2)cc1O`?
PRMT1 inh: inactive; TLR9-MyD88 block: 21.5; TLR4 MyD88 comp: inactive; rCAG binder: inactive; ABHD5 PLIN5 PPI: inactive; NOD2 RIPK2 PPI: 23.0; TLR9-MyD88 cf: inactive; BLA counter-1: inactive; TLR9 CHO cytotox: 11.3; NOD2-RIPK2 conf: inactive; BLA counter-2: 27.2

What do the screens show for `COc1ccc(C(=O)/C=C/c2ccc(N(C)C)cc2)c(OC)c1`?
PRMT1 inh: inactive; TLR9-MyD88 block: 36.1; rCAG binder: inactive; ABHD5 PLIN5 PPI: inactive; NOD2 RIPK2 PPI: 59.2; TLR9-MyD88 cf: 29.0; BLA counter-1: inactive; TLR9 CHO cytotox: inactive; NOD2-RIPK2 conf: 62.4; BLA counter-2: 65.8

How did NC(=NC1CCCCC1)NS(=O)(=O)c1ccccc1 do in these assays?
PRMT1 inh: inactive; TLR9-MyD88 block: inactive; rCAG binder: inactive; ABHD5 PLIN5 PPI: inactive; NOD2 RIPK2 PPI: inactive

How did COc1ccc(OC)c2c1C(=O)C(Cl)=C(Cl)C2=O do in these assays?
PRMT1 inh: 90.9; TLR9-MyD88 block: 45.6; rCAG binder: inactive; ABHD5 PLIN5 PPI: 92.8; NOD2 RIPK2 PPI: 85.7; TLR9-MyD88 cf: 69.9; BLA counter-1: inactive; TLR9 CHO cytotox: 97.4; ABHD5 PLIN5 conf: 103.5; HNF4 split-luc: 110.8; NOD2-RIPK2 conf: 87.6; BLA counter-2: 33.6

What do the screens show for `CC(C)(C)C(=O)OC12CCCN(C1)/C(=C/c1cccc(Cl)c1)C2` (configuration not stated)?
PRMT1 inh: inactive; rCAG binder: inactive

How did COc1ccccc1CN1C(=O)C(C)ON=C1c1ccccc1F (configuration not stated) do in these assays?
PRMT1 inh: inactive; rCAG binder: inactive; ABHD5 PLIN5 PPI: inactive; NOD2 RIPK2 PPI: inactive

How did O=C(COC(=O)/C=C/c1ccco1)NCCN1C(=O)CSC1=O do in these assays?
PRMT1 inh: inactive; TLR9-MyD88 block: inactive; rCAG binder: inactive; ABHD5 PLIN5 PPI: inactive; NOD2 RIPK2 PPI: inactive

How did CCOC(=O)COc1ccc(/C=C/[N+](=O)[O-])c(OCC(=O)OCC)c1 do in these assays?
PRMT1 inh: inactive; TLR9-MyD88 block: 21.6; TLR4 MyD88 comp: inactive; rCAG binder: inactive; ABHD5 PLIN5 PPI: 28.1; NOD2 RIPK2 PPI: inactive; TLR9-MyD88 cf: inactive; BLA counter-1: inactive; TLR9 CHO cytotox: 27.9; ABHD5 PLIN5 conf: 62.5; HNF4 split-luc: 94.6

How did c1cc(SC2CCCCC2)cc(-c2nc3cnccn3c2NC2CCCCC2)c1 do in these assays?
PRMT1 inh: inactive; TLR9-MyD88 block: 33.1; rCAG binder: inactive; ABHD5 PLIN5 PPI: inactive; NOD2 RIPK2 PPI: 33.5; TLR9-MyD88 cf: 33.3; BLA counter-1: inactive; TLR9 CHO cytotox: inactive; NOD2-RIPK2 conf: 51.6; BLA counter-2: 65.8

Results for C=C1CC(COc2ccc3c(C)c(Cl)c(=O)oc3c2)(c2ccccc2)OC1=O (configuration not stated) ?
PRMT1 inh: inactive; TLR9-MyD88 block: 23.7; rCAG binder: inactive; ABHD5 PLIN5 PPI: 62.2; NOD2 RIPK2 PPI: 60.4; TLR9-MyD88 cf: 23.5; BLA counter-1: inactive; TLR9 CHO cytotox: 97.6; NOD2-RIPK2 conf: 73.9; BLA counter-2: 28.5

Results for COc1ccc(C(=O)/C(=C\c2ccco2)N2C=CC=CC2=C(C#N)C#N)cc1 ?
TLR9-MyD88 block: 27.8; TLR4 MyD88 comp: inactive; ABHD5 PLIN5 PPI: 79.8; NOD2 RIPK2 PPI: 85.1; TLR9-MyD88 cf: inactive; BLA counter-1: inactive; TLR9 CHO cytotox: 96.3; ABHD5 PLIN5 conf: 97.2; HNF4 split-luc: 102.4

How did O=C(Nc1cccc2c1C(=O)NC2=O)c1ccc(S(=O)(=O)N2CCCC2)cc1 do in these assays?
PRMT1 inh: inactive; TLR9-MyD88 block: 37.8; TLR4 MyD88 comp: inactive; rCAG binder: inactive; ABHD5 PLIN5 PPI: inactive; NOD2 RIPK2 PPI: 21.9; TLR9-MyD88 cf: inactive; BLA counter-1: inactive; TLR9 CHO cytotox: inactive; NOD2-RIPK2 conf: 34.4; BLA counter-2: 43.4
